What all share (assay): NCI-60 one-dose screen, 48 h (100 = growth as untreated, 0 = no growth, -100 = all killed)
Holding throughout (settings): 10 µM unless noted

In assay [1] the test system is T-47D breast.
The test system of assay [2] is BT-549 breast.
For assay [3], the system named is MDA-MB-435 melanoma.
The test system of assay [4] is SW-620 colon.
The subject of assay [5] is MCF7 breast.
Assay [6] has as its system HCT-116 colon.
Assay [7] has as its system HCC-2998 colon.
Assay [8] has as its system KM12 colon.

This is part of a sample that, as a whole, favours compounds with a hit. Of some 83,000 tested, about 20% had one in any assay.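 Single-concentration screen, 48 h exposure, 96-well plates. Endpoint: percent growth. Below 10 = active.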 Unmarked numbers belong to inactive results. Calls of active or inactive are those of the source.

For `CCNc1nc2ccc(Nc3ccnc4cc(Cl)ccc34)cc2[nH]1`, the growth in assay [1] was 100%; in assay [2] it was 86.8%; in assay [3] it was 93.1%; in assay [4] it was 57.8%; in assay [5] it was 45.1%; in assay [6] it was 17.3%. Also, the growth in assay [7] was 84.1%; in assay [8], 67%.

Regarding `CCOC(=O)[C@@H](C)C[C@H](Cc1ccccc1)NC(=O)c1csc([C@@H](C[C@H](C(C)C)N(C)C(=O)[C@@H](NC(=O)[C@H]2C[C@H](O[Si](C)(C)C(C)(C)C)CCN2C)C(C)C)OC(C)=O)n1`, the growth in assay [1] is 37% [9.25 µM]; in assay [2], -29.6% [9.25 µM] (active); in assay [3], -57.5% [9.25 µM] (active); in assay [4] it was 11.8% [9.25 µM]; in assay [5], 13% [9.25 µM]; in assay [6], -25.9% [9.25 µM] (active). Besides, the figures for the growth in assay [7] and in assay [8] were -1.53% [9.25 µM] (active) and 2.03% [9.25 µM] (active), respectively.

For `COc1ccccc1/C(C)=N/NC(=O)CSc1nc2ccccc2c(=O)n1Cc1ccc(S(N)(=O)=O)cc1`, the growth is 97.6% in assay [1]; 99.3% in assay [2]; 103% in assay [3]; 100% in assay [4]; 89.2% in assay [5]; 95.9% in assay [6]. Besides, the results for the growth in assay [7] and in assay [8] were 95.9% and 102%, respectively.

As for `C=C(C)[C@@H]1CC[C@]2(C(=O)N3CCN(C)CC3)CC[C@]3(C)[C@H](CC[C@@H]4[C@@]5(C)CC[C@H](OCCC#N)C(C)(C)[C@@H]5CC[C@]43C)[C@@H]12`, the growth in assay [1] was 91.7%; in assay [2], 107%; in assay [3], 107%; in assay [4] it was 7.33% (active); in assay [5] it was 77.7%; in assay [6], 44.4%. In addition, the figures for the growth in assay [7] and in assay [8] were 102% and 48.2%, respectively.

As to `COc1cc(C2C3CC4CCCC[C@H]4N3[C@@]3(C(=O)Nc4cc(Cl)ccc43)C2C(=O)c2nc3ccccc3[nH]2)cc(OC)c1OC` (stereo not given in full), the growth was 36.3% in assay [1]; 76% in assay [2]; 53.1% in assay [3]; 60.5% in assay [4]; 30.4% in assay [5]; 34.7% in assay [6]. Further, the growth in assay [7] was 69.9%; in assay [8], 60.6%.

For the compound `Nc1c(C(=O)Nc2cccc3cnccc23)sc2nc3c(cc12)C(=O)CCC3`, the growth in assay [1] was 105%; in assay [2], 83.4%; in assay [3], 7.12% (active); in assay [4], 79.4%; in assay [5], 53.8%; in assay [6] it was 86%. Further, the figures for the growth in assay [7] and in assay [8] were 97.4% and 71.5%, respectively.

Turning to `NS(=O)(=O)c1ccc(CCN2C(=O)C=CC2=O)cc1`, the growth in assay [1] was 99.5%; in assay [2] it was 111%; in assay [3], 108%; in assay [4], 106%; in assay [5] it was 94.4%; in assay [6] it was 99.7%. In addition, the growth in assay [7] was 95.2%; in assay [8], 104%.

In the case of `O=[N+]([O-])c1ccc(NC(=S)N/N=C/c2cc3ccccc3n3nnnc23)cc1`, the growth in assay [1] is 46.5%; in assay [2] it was 80.4%; in assay [3] it was 82.4%; in assay [4] it was 24.4%; in assay [5] it was 13.8%; in assay [6], 61.3%. In addition, the growth in assay [7] is 54%; in assay [8], 66.9%.

Consider `Cc1cc2nc3c4cc([N+](=O)[O-])ccc4n(CCN(C)C)c3nc2cc1C`, for which the growth in assay [1] was 10.6%; in assay [2] it was 31.7%; in assay [3], -32.2% (active); in assay [4], -5.68% (active); in assay [5], 4.74% (active); in assay [6], 2.59% (active). Further, the values for the growth in assay [7] and in assay [8] were -37.2% (active) and 5.62% (active), respectively.

Regarding `Cc1c(C(=O)NCCC(=O)NO)sc2ncnc(Nc3ccc(F)c(Cl)c3)c12`, the growth is 107% in assay [1]; 114% in assay [2]; 102% in assay [3]; 101% in assay [4]; 95.2% in assay [5]; 107% in assay [6]. Also, the growth is 105% in assay [7] and 104% in assay [8].

For the compound `OCc1cnccc1NCCCOc1ccccc1`, the growth in assay [1] is 101%; in assay [2] it was 108%; in assay [3], 110%; in assay [4] it was 98.3%; in assay [5], 92.1%; in assay [6], 100%. The growth is 97.1% in assay [7] and 106% in assay [8].

For the compound `N#Cc1c(-c2ccccc2)nc2c(c(-c3ccccc3)nn2-c2ccccc2)c1-c1ccc(O)cc1`, the growth is 35.3% in assay [1]; 59.7% in assay [2]; 51.5% in assay [3]; 16.5% in assay [4]; 14.8% in assay [5]; 34.8% in assay [6]. In addition, the growth in assay [7] is 72%; in assay [8], 47.1%.

As to `C[C@H]1[C@H]2[C@H]3CC[C@@H]4[C@@]5(C)CC[C@H](O)C(C)(C)[C@@H]5CC[C@@]4(C)[C@]3(C)CC[C@]23CO[C@]1(C)[C@@H](C(=O)/C=C\c1ccco1)C3`, the growth was 84.8% in assay [1]; 105% in assay [2]; 17.8% in assay [3]; 97.1% in assay [4]; 101% in assay [5]; 100% in assay [6]. Besides, the growth was 104% in assay [7] and 100% in assay [8].

As to `Nc1n[nH]c2cccc(C#Cc3cccc(C(=O)Nc4cc(CN5CCOCC5)cc(C(F)(F)F)c4)c3)c12`, the growth in assay [1] is 37.1%; in assay [2] it was 57.9%; in assay [3], 23.4%; in assay [4], 30.9%; in assay [5], 44.2%; in assay [6], 14.1%. Also, the figures for the growth in assay [7] and in assay [8] were 45% and 13.1%, respectively.

`COc1ccc(CC(C)=C(c2ccc(OCCN3CCCCCC3)cc2)c2ccc(OCCN3CCCCCC3)cc2)cc1`: the growth was -73.3% (active) in assay [1]; -75.9% (active) in assay [2]; -98.2% (active) in assay [3]; -90.5% (active) in assay [4]; -90.2% (active) in assay [5]; -55.1% (active) in assay [6]. Moreover, the figures for the growth in assay [7] and in assay [8] were -91.8% (active) and -97.4% (active), respectively.

The values above are taken from PubChem BioAssay (NCI).
